# About 79,000 compounds went through this panel and 15% of them were active in at least one assay; those are over-represented in the sample as a whole. Unmarked numbers belong to inactive results. The source made the active and inactive calls. No stated cut-off is given here; in the data, active means growth inhibition above about 70%; inactive means the rest.
# Test: NCI Yeast Anticancer Drug Screen. Data for the mlh1 strain (AID 171);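 further: 0% = growth of vehicle-treated control cultures of the same strain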
# Conditions: S. cerevisiae mlh1 strain growth inhibition; at 1.2 µM; stronger effect = higher value
# Procedure, shortened: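 Here the genetically defined yeast mutant is grown with each compound, and the extent to which its growth falls below that of vehicle-exposed cells is reported.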
row,Structure (SMILES),growth inhibition
1,COc1cc2c3c(cccc3c1)C(=O)N(CCN(C)C)C2=O,-39%
2,c1ccc2c(c1)Oc1cccc3cccc-2c13,7%
3,CN(C)CCOc1ccc2c(c1)C/C(=C/c1ncc([N+](=O)[O-])n1C)C2=O,31%
4,Cc1ccc(CCC2=CCCc3c2ccc2ccccc32)cc1,-3%
5,CNC(=O)OCc1c(COC(=O)NC)c(-c2ccc(Cl)c(Cl)c2)n2c1CCC2,-94%
6,O=C1C=CC(=O)c2c(O)c(Nc3ccc(OC(F)(F)F)cc3)c(Cl)c(O)c21,0%
7,Cn1ccnc1Oc1ccc(Cl)cc1,-11%
8,BrCc1cccc2ccc3cccc(CBr)c3c12,-3%
9,Oc1ccc(NCn2c(=S)sc3ccccc32)cc1,-44%
10,O=C1C2CC[C@@H]3C(=O)C(Cl)(Cl)[C@@H]3CCC2C1(Cl)Cl (stereo not given in full),1%
11,CC(Br)C(=O)c1ccc2cc(Br)c3ccccc3c2c1 (stereo not given),4%
12,Nc1nc(-c2cccnc2)cc(-c2cc(-c3cccnc3)nc(N)n2)n1,-1%
13,CC(C)=CC(=O)O[C@@H]1CC(C)(C)CC2C3=CCC4[C@]56CC[C@](O)(OC5)C(C)(C)C6CC[C@@]4(C)C3(C)CC[C@]21C(=O)O (stereo not given in full),-13%
14,CCC(C)COC(=O)c1ccc(N=Cc2ccc(C=Nc3ccc(C(=O)OCC(C)CC)cc3)cc2)cc1 (stereo not given),0%
15,O=C(O)c1cccc(-c2c3ccc(=O)cc-3oc3cc(O)ccc23)c1,-23%
16,CN(CCc1ccccn1)c1ccc2c(c1)Cc1ccccc1-2,0%
17,O=C1C2C(C(=O)N1c1ccc(OCc3ccccc3)cc1)C1c3ccccc3C2C2CCCCN21 (stereo not given),1%
18,Cc1ccc2ccc(O)cc2c1,-9%
19,COC(=O)c1ccc(NCC2=CC(=O)C=CC2=O)cc1O,17%
20,CCNc1nnc(CSc2nc(-c3ccccc3)c(-c3ccccc3)[nH]2)s1,3%

# Same assay, conditions: S. cerevisiae mlh1 strain growth inhibition; at 3.7 µM; stronger effect = higher value
row,Structure (SMILES),growth inhibition
1,COc1cc2c3c(cccc3c1)C(=O)N(CCN(C)C)C2=O,3%
2,c1ccc2c(c1)Oc1cccc3cccc-2c13,15%
3,CN(C)CCOc1ccc2c(c1)C/C(=C/c1ncc([N+](=O)[O-])n1C)C2=O,36%
4,Cc1ccc(CCC2=CCCc3c2ccc2ccccc32)cc1,-4%
5,CNC(=O)OCc1c(COC(=O)NC)c(-c2ccc(Cl)c(Cl)c2)n2c1CCC2,-90%
6,O=C1C=CC(=O)c2c(O)c(Nc3ccc(OC(F)(F)F)cc3)c(Cl)c(O)c21,6%
7,Cn1ccnc1Oc1ccc(Cl)cc1,-4%
8,BrCc1cccc2ccc3cccc(CBr)c3c12,-3%
9,Oc1ccc(NCn2c(=S)sc3ccccc32)cc1,-23%
10,O=C1C2CC[C@@H]3C(=O)C(Cl)(Cl)[C@@H]3CCC2C1(Cl)Cl (stereo not given in full),1%
11,CC(Br)C(=O)c1ccc2cc(Br)c3ccccc3c2c1 (stereo not given),4%
12,Nc1nc(-c2cccnc2)cc(-c2cc(-c3cccnc3)nc(N)n2)n1,-1%
13,CC(C)=CC(=O)O[C@@H]1CC(C)(C)CC2C3=CCC4[C@]56CC[C@](O)(OC5)C(C)(C)C6CC[C@@]4(C)C3(C)CC[C@]21C(=O)O (stereo not given in full),21%
14,CCC(C)COC(=O)c1ccc(N=Cc2ccc(C=Nc3ccc(C(=O)OCC(C)CC)cc3)cc2)cc1 (stereo not given),3%
15,O=C(O)c1cccc(-c2c3ccc(=O)cc-3oc3cc(O)ccc23)c1,-6%
16,CN(CCc1ccccn1)c1ccc2c(c1)Cc1ccccc1-2,3%
17,O=C1C2C(C(=O)N1c1ccc(OCc3ccccc3)cc1)C1c3ccccc3C2C2CCCCN21 (stereo not given),4%
18,Cc1ccc2ccc(O)cc2c1,-19%
19,COC(=O)c1ccc(NCC2=CC(=O)C=CC2=O)cc1O,51%
20,CCNc1nnc(CSc2nc(-c3ccccc3)c(-c3ccccc3)[nH]2)s1,5%

# Same assay, conditions: S. cerevisiae mlh1 strain growth inhibition; at 11.0 µM; stronger effect = higher value
row,Structure (SMILES),growth inhibition
1,COc1cc2c3c(cccc3c1)C(=O)N(CCN(C)C)C2=O,-19%
2,c1ccc2c(c1)Oc1cccc3cccc-2c13,14%
3,CN(C)CCOc1ccc2c(c1)C/C(=C/c1ncc([N+](=O)[O-])n1C)C2=O,29%
4,Cc1ccc(CCC2=CCCc3c2ccc2ccccc32)cc1,-4%
5,CNC(=O)OCc1c(COC(=O)NC)c(-c2ccc(Cl)c(Cl)c2)n2c1CCC2,-81%
6,O=C1C=CC(=O)c2c(O)c(Nc3ccc(OC(F)(F)F)cc3)c(Cl)c(O)c21,13%
7,Cn1ccnc1Oc1ccc(Cl)cc1,0%
8,BrCc1cccc2ccc3cccc(CBr)c3c12,-2%
9,Oc1ccc(NCn2c(=S)sc3ccccc32)cc1,-9%
10,O=C1C2CC[C@@H]3C(=O)C(Cl)(Cl)[C@@H]3CCC2C1(Cl)Cl (stereo not given in full),4%
11,CC(Br)C(=O)c1ccc2cc(Br)c3ccccc3c2c1 (stereo not given),6%
12,Nc1nc(-c2cccnc2)cc(-c2cc(-c3cccnc3)nc(N)n2)n1,-13%
13,CC(C)=CC(=O)O[C@@H]1CC(C)(C)CC2C3=CCC4[C@]56CC[C@](O)(OC5)C(C)(C)C6CC[C@@]4(C)C3(C)CC[C@]21C(=O)O (stereo not given in full),58%
14,CCC(C)COC(=O)c1ccc(N=Cc2ccc(C=Nc3ccc(C(=O)OCC(C)CC)cc3)cc2)cc1 (stereo not given),2%
15,O=C(O)c1cccc(-c2c3ccc(=O)cc-3oc3cc(O)ccc23)c1,39%
16,CN(CCc1ccccn1)c1ccc2c(c1)Cc1ccccc1-2,17%
17,O=C1C2C(C(=O)N1c1ccc(OCc3ccccc3)cc1)C1c3ccccc3C2C2CCCCN21 (stereo not given),0%
18,Cc1ccc2ccc(O)cc2c1,-27%
19,COC(=O)c1ccc(NCC2=CC(=O)C=CC2=O)cc1O,90% (active)
20,CCNc1nnc(CSc2nc(-c3ccccc3)c(-c3ccccc3)[nH]2)s1,0%

# Source: PubChem BioAssay (NCI)
